The values below come from PubChem BioAssay (NCI).

Among the test systems are RPMI-8226 leukemia; OVCAR-8 ovarian; OVCAR-5 ovarian; OVCAR-4 ovarian; SK-OV-3 ovarian; IGROV1 ovarian; OVCAR-3 ovarian; HS 578T breast; NCI/ADR-RES ovarian; T-47D breast; BT-549 breast; MDA-MB-435 melanoma; SW-620 colon; MCF7 breast; HCT-116 colon; HCC-2998 colon; KM12 colon.
What all share (experiment): NCI-60 one-dose screen, 48 h (100 = growth as untreated, 0 = no growth, -100 = all killed)
Common to all, as to settings: 10 µM unless noted

The panel holds about 83,000 compounds, 20% with a hit somewhere; the sample as a whole holds those more often.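 Treatment: one concentration, 48 hours, 96-well format. Scoring: percent growth, with anything below 10 considered active.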 Values without a mark were called inactive. Active and inactive are the calls of the source.

Take `CCOC(=O)c1c(C)nc2c(c1N)CC(=O)N2CCc1ccccc1`: the growth in the experiment on RPMI-8226 leukemia is -6.34% (active); with OVCAR-8 ovarian it was 24.3%; in the experiment with OVCAR-5 ovarian, 53.3%; with OVCAR-4 ovarian, 62.8%; with SK-OV-3 ovarian, 45.6%; in the experiment with IGROV1 ovarian, 28.7%. Further, the growth in the experiment on OVCAR-3 ovarian is 35.4%; with HS 578T breast, 41.1%; with NCI/ADR-RES ovarian, 30.1%; with T-47D breast it was 53.9%; in the experiment on BT-549 breast, -17.1% (active); in the experiment with MDA-MB-435 melanoma it was 8.84% (active). For the same compound, the growth with SW-620 colon is -67.5% (active); in the experiment with MCF7 breast it was 11.8%; with HCT-116 colon, 6.98% (active); in the experiment on HCC-2998 colon it was 64.4%; in the experiment on KM12 colon, 16.1%.
As for `CCCNc1nc(C)[nH]c(=O)c1S`, the growth in the experiment on RPMI-8226 leukemia was 87.4%; in the experiment with OVCAR-8 ovarian, 105%; with OVCAR-5 ovarian, 113%; in the experiment with OVCAR-4 ovarian it was 105%; in the experiment on SK-OV-3 ovarian, 134%; in the experiment on IGROV1 ovarian, 102%. For the same compound, the growth with OVCAR-3 ovarian was 106%; with HS 578T breast, 137%; in the experiment with NCI/ADR-RES ovarian, 109%; with T-47D breast, 98.6%; with BT-549 breast it was 113%; in the experiment with MDA-MB-435 melanoma, 105%. Also, the growth with SW-620 colon was 121%; in the experiment on MCF7 breast it was 111%; in the experiment with HCC-2998 colon, 112%; in the experiment on KM12 colon, 107%.
Turning to `NS(=O)(=O)c1ccc(N2Cc3cc(Cl)ccc3OC3=C2C(=O)N(CC2CCCCC2)C3=O)cc1`, the growth in the experiment on RPMI-8226 leukemia is -30% (active); in the experiment on OVCAR-8 ovarian it was -71.9% (active); with OVCAR-5 ovarian, -88.7% (active); with OVCAR-4 ovarian it was -95.3% (active); in the experiment on SK-OV-3 ovarian it was 60%; with IGROV1 ovarian, -47.6% (active). For the same compound, the growth in the experiment on OVCAR-3 ovarian was -89.6% (active); with HS 578T breast, 14.5%; with NCI/ADR-RES ovarian, 4.6% (active); in the experiment on T-47D breast it was -55.3% (active); in the experiment with BT-549 breast, -76.4% (active); with MDA-MB-435 melanoma, -73.9% (active). The growth was -77.5% (active) in the experiment on SW-620 colon, -71.5% (active) in the experiment with MCF7 breast, -72.9% (active) in the experiment with HCC-2998 colon and 4.52% (active) in the experiment on KM12 colon.
`C=C1C(=O)O[C@H]2[C@H]1CC/C(COC(=O)c1cccnc1)=C\CC[C@@]1(C)O[C@@H]21`: the growth in the experiment on RPMI-8226 leukemia is 28.5%; in the experiment with OVCAR-8 ovarian, 86.4%; in the experiment on OVCAR-5 ovarian it was 73.8%; in the experiment with OVCAR-4 ovarian it was 70%; with SK-OV-3 ovarian it was 86.1%; in the experiment on IGROV1 ovarian, 64.8%. Moreover, the growth in the experiment on OVCAR-3 ovarian is 26.4%; in the experiment with HS 578T breast, 89.9%; with NCI/ADR-RES ovarian, 93.5%; with T-47D breast, 55.7%; in the experiment with BT-549 breast, 68.4%; with MDA-MB-435 melanoma, 49.7%. Further, the growth was 17.7% with SW-620 colon, 21.4% with MCF7 breast, 108% in the experiment with HCC-2998 colon and 109% with KM12 colon.
With `COc1ccc(Cc2nc(C#N)c(N3CCN(c4ccc(F)cc4)CC3)o2)cc1`, the growth is 93.3% in the experiment on RPMI-8226 leukemia; 103% with OVCAR-8 ovarian; 86.7% in the experiment with OVCAR-5 ovarian; 79.3% in the experiment with OVCAR-4 ovarian; 89.6% with SK-OV-3 ovarian; 76.8% with IGROV1 ovarian. Also, the growth with OVCAR-3 ovarian is 96.9%; with HS 578T breast, 92.5%; in the experiment on NCI/ADR-RES ovarian, 95.3%; in the experiment with T-47D breast, 81.2%; with BT-549 breast, 94.5%; in the experiment with MDA-MB-435 melanoma, 84.6%. Besides, the growth in the experiment on SW-620 colon is 97.7%; with MCF7 breast it was 79.7%; with HCT-116 colon, 78.2%; with HCC-2998 colon it was 93.8%; in the experiment with KM12 colon, 78.8%.
On to `COc1cc2c(Nc3ccc(NC(=O)Nc4ccc(Cl)c(C(F)(F)F)c4)c(Cl)c3)ncnc2cc1OCCCN1CCN(C)CC1`, for which the growth in the experiment on RPMI-8226 leukemia is -39% (active); in the experiment on OVCAR-8 ovarian, 13%; with OVCAR-5 ovarian, 31%; with OVCAR-4 ovarian it was -9.14% (active); in the experiment on SK-OV-3 ovarian, 20.4%; in the experiment on IGROV1 ovarian, -2.58% (active). The growth in the experiment on OVCAR-3 ovarian was 11%; with HS 578T breast, -8.65% (active); in the experiment on NCI/ADR-RES ovarian, 93.3%; with T-47D breast, 22.2%; in the experiment on BT-549 breast, 21.6%; in the experiment with MDA-MB-435 melanoma it was -71.2% (active). For the same compound, the growth in the experiment on SW-620 colon is -85.4% (active); with MCF7 breast, -77.4% (active); in the experiment with HCC-2998 colon, 20.2%; in the experiment on KM12 colon, -55.1% (active).
For `COc1cc(N=Nc2cc(S(=O)(=O)O)cc3cc(S(=O)(=O)O)cc(O)c23)c(C)cc1N=Nc1c(S(=O)(=O)O)cc2cc(Nc3ccccc3)ccc2c1O`, the growth in the experiment on RPMI-8226 leukemia was 103%; with OVCAR-8 ovarian it was 106%; in the experiment with OVCAR-5 ovarian, 111%; in the experiment with OVCAR-4 ovarian, 97.8%; in the experiment with SK-OV-3 ovarian, 102%; in the experiment with IGROV1 ovarian it was 96.6%. Besides, the growth in the experiment with OVCAR-3 ovarian was 97.2%; with HS 578T breast it was 108%; in the experiment with NCI/ADR-RES ovarian it was 110%; in the experiment on T-47D breast, 93.4%; in the experiment on BT-549 breast, 103%; in the experiment with MDA-MB-435 melanoma, 109%. Further, the growth is 108% with SW-620 colon, 103% with MCF7 breast, 105% in the experiment with HCC-2998 colon and 102% in the experiment with KM12 colon.
Turning to `COC(=O)c1ccc2c(c1)n(Cc1ccc3ccccc3c1)c[n+]2Cc1ccc2ccccc2c1`, the growth in the experiment on RPMI-8226 leukemia was -5.06% (active); in the experiment with OVCAR-8 ovarian, 52.9%; in the experiment on OVCAR-5 ovarian, 55.6%; in the experiment with OVCAR-4 ovarian, 35.5%; in the experiment on SK-OV-3 ovarian it was 75.5%; with IGROV1 ovarian, 4.97% (active). In addition, the growth in the experiment on OVCAR-3 ovarian is 15.6%; in the experiment on HS 578T breast, 67.6%; in the experiment with NCI/ADR-RES ovarian, 101%; with T-47D breast, 0.0638% (active); with BT-549 breast, 56.7%; in the experiment with MDA-MB-435 melanoma, 4.2% (active). Also, the growth is 37.6% with SW-620 colon, 29.2% with MCF7 breast, 33.9% in the experiment on HCC-2998 colon and -8.69% (active) in the experiment on KM12 colon.
Regarding `COc1ccc(/C=C/C(=O)/C=C(/C=C/c2ccc(OC)c(OC)c2)OB(F)F)cc1OC`, the growth with RPMI-8226 leukemia is -20.9% (active); with OVCAR-8 ovarian, 5.06% (active); in the experiment with OVCAR-5 ovarian it was 65.2%; in the experiment with OVCAR-4 ovarian, 44.8%; in the experiment with SK-OV-3 ovarian, 81.9%; with IGROV1 ovarian it was 49.6%. In addition, the growth was -8.63% (active) in the experiment with OVCAR-3 ovarian; 50.2% with HS 578T breast; 30.1% with NCI/ADR-RES ovarian; 35.5% in the experiment with T-47D breast; 44.3% in the experiment with BT-549 breast; 8.23% (active) in the experiment with MDA-MB-435 melanoma. The growth in the experiment with SW-620 colon is -21.8% (active); with MCF7 breast, 20.1%; with HCT-116 colon it was -45.6% (active); in the experiment on HCC-2998 colon, 102%; in the experiment on KM12 colon it was 36.1%.
Consider `CC(=O)c1cnc(-c2ccccc2)nc1CBr`, for which the growth with RPMI-8226 leukemia was 37.7%; in the experiment with OVCAR-8 ovarian, 89.3%; with OVCAR-5 ovarian it was 96.3%; with OVCAR-4 ovarian, 79.7%; in the experiment on SK-OV-3 ovarian, 105%; with IGROV1 ovarian it was 89.2%. Also, the growth is 30.1% in the experiment with OVCAR-3 ovarian; 89% in the experiment on HS 578T breast; 92.2% in the experiment on NCI/ADR-RES ovarian; 38.5% with T-47D breast; 70.3% with BT-549 breast; 86.4% in the experiment on MDA-MB-435 melanoma. Besides, the growth is 39.6% in the experiment on SW-620 colon, 52.2% with MCF7 breast, 99.8% in the experiment with HCC-2998 colon and 95.2% in the experiment with KM12 colon.
